# VP16 counter: Gal4-VP16 reporter inhibition counter-screen; Potency, µM (doses to about 53.6 µM), without a hit: at the highest dose activity, negative = inhibition, hits mostly inhibitors; Drosophila S2 Gal4-VP16 UAS-luciferase, luminescence, 20 h; actives 3.5% (n = 310,000);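 also: Gal4-VP16 expression switched on by copper sulfate through the metallothionein promoter; potency is read from the fitted curve at half-maximal effect; % is scaled to controls: 0 for no effect and ±100 for the full control effect; nearly all actives have a fitted effect of over 50% in size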
# TRPV1 ag: agonists of human vanilloid receptor 1 (TRPV1); TRPV1-expressing cells, Fluo-8 calcium influx, agonist mode; activation, % at 8.33 µM; actives 0.19% (n = 320,000); AID 540275; in the data active = activation above about 80%; inconclusive = between about 30% and that limit; also: 0% is about no effect
#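 Fluo-8 calcium influx in TRPV1-expressing cells, kinetic read (ex 480/em 520 nm). Compound added and read 3 min for agonist activity, followed by capsaicin at EC20 final and 2 min further read for enhancement.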
# RORg inh: inhibitors of mouse ROR gamma transcriptional activity; P51450; Drosophila S2 Gal4-RORgamma UAS-luciferase reporter, 20 h; Potency, µM (doses to about 53.6 µM), for the others: at the highest dose activity change, negative = inhibition, hits mostly inhibitors; actives 5.4% (n = 310,000); AID 2551; also: potency is read from the fitted curve at half-maximal effect; % is scaled to controls: 0 for no effect and ±100 for the full control effect; nearly all actives have a fitted effect of over 60% in size
# Target sequence (P51450 whole entry, looked up, the tested form may be a part): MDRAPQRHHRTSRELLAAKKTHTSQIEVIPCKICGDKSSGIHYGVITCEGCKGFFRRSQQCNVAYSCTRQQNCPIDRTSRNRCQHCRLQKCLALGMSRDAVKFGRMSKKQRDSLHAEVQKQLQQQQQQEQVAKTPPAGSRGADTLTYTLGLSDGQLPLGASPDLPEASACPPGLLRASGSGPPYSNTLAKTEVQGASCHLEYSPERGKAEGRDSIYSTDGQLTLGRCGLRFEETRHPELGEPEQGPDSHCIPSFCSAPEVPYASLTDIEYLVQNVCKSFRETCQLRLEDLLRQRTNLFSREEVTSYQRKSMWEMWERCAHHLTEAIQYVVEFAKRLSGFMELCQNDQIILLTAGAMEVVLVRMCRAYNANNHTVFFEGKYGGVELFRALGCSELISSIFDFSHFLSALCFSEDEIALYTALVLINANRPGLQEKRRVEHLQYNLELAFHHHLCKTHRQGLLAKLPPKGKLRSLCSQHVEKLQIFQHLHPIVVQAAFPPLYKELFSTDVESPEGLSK
#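 Stable Schneider cell line, Gal4 DNA-binding domain fused to ROR gamma, UAS-luciferase. Cmpd 1 hr RT → CuSO4 700 uM final → 20 hr RT → luciferase reagent 10 min → luminescence.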
# uPA generation: inhibitors of cell surface uPA generation. Potency, µM (highest dose often 38.3 µM), without a hit: at the top dose activity change, negative = inhibition, most hits filed as inhibitors. cell surface uPA generation assay, qHTS. actives 0.31% (n = 330,000). AID 540303; active = well fitted inhibition curve with a large enough effect; inconclusive = small, poorly fitted or top-dose-only effect; inactive = no such curve, though single readings can be large or run the other way; tested in mouse RAW 264.7 cells; also: potency is read from the fitted curve at half-maximal effect; % is scaled to controls: 0 for no effect and ±100 for the full control effect; nearly all actives have a fitted effect of over 55% in size
# TRPV1 potentiator: human TRPV1 potentiation; potentiation, % at 8.33 µM; AID 540277; actives 0.02% (n = 320,000); Q8NER1; TRPV1-expressing cells, Fluo-8 calcium influx, capsaicin EC20 potentiation; in the data active = potentiation above about 80%; inconclusive = between about 30% and that limit; also: 0% is about no effect
#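 Cells expressing TRPV1 were dye-loaded with Fluo-8 and read kinetically: 10 s baseline, 3 min after compound (agonist portion), then 2 min after EC20 capsaicin (allosteric enhancer portion). Calcium-bound dye fluorescence at 480/520 nm.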
# An asterisk follows results filed as active; ? = inconclusive; . = no result given; ! = a repeat was not active; [ ] = remark or other dose. Only some compounds are listed: those with a hit (about 5.8% of all), similar ones and a draw of the others. Unless noted, calls follow the shape of the dose curve; as a rule, active = well fitted curve in the direction sought with a large enough effect; inconclusive = small, poorly fitted or top-dose-only effect, or another doubt; inactive = no such curve, though single readings can be large; an effect the other way counts as inactive or inconclusive.
SMILES,VP16 counter,TRPV1 ag,RORg inh,uPA generation,TRPV1 potentiator
CC1CC(C)CN(C(=S)SCc2nc(N)nc(Nc3ccccc3)n2)C1 (stereo not drawn),?,12.5,5.62µM*,2.4%,4.2
CCOC(=O)CSCc1nc(-c2ccc(Cl)cc2)oc1C,?,4.2,10µM*,15.2%,0.0
O=C(Nc1nnc(-c2ccc(F)cc2)o1)c1cccc([N+](=O)[O-])c1,0.794µM*,-3.0,0.398µM*,-3.5%,-3.0
CC1CC=CC2C1C(=O)N(Cc1ccccc1)C2c1ccc(-c2ccc(F)cc2)cc1F (stereo not drawn),-11.2%,.,27.4%,.,.
Cc1cccc(CNc2cc(-c3cccc(C#N)c3)ncn2)c1,12.6µM*,.,-23.7%,.,.
Cc1ccccc1OCCNC(=S)Nc1ccccc1,5.62µM*,?,3.16µM*,-6.2%,-19.7
Cc1ccsc1/C=N/NC(=O)c1ccc2ccccc2c1,5.62µM*,25.5,3.16µM*,-12.9%,-18.0
CC1=NN(C(=O)COc2ccccc2)C(O)(c2ccccc2)C1 (stereo not drawn),10µM*,-1.7,6.31µM*,2.3%,25.3
CCCN(Cc1ccccc1)C(=S)Nc1ccc(F)cc1,-23.4%,7.7,15.8µM*,-2.4%,4.0
CC(C)N=C=NC(C)C,-4.8%,.,5.3%,.,.
COc1ccccc1CNC(=O)COC(=O)Cc1ccc(F)cc1,.,25.5,.,2.7%,-21.5
CCCCCC(=O)NNC(=S)NC(=O)c1ccc([N+](=O)[O-])cc1,6.31µM*,-3.1,2.82µM*,3.8%,2.6
Cc1cc(C)nc(NC(=O)CSc2nc3ccccc3o2)n1,5.9%,-5.3,?,.,-0.8
CC(=O)N1CCN(C(=S)c2ccc(N(C)C)cc2)CC1,8.5%,4.2,-17.6%,6.0%,-5.4
O=C(NCc1ccccc1)C1(C(F)(F)F)C/C(=C\Cc2ccccc2)CCCO1 (stereo not drawn),7.7%,.,-2.8%,.,.
NC(=S)N=Nc1c(O)[nH]c2ccccc12,-2.7%,-1.8,20µM*,4.6%,5.7
CCNC(=S)N(Cc1cccs1)Cc1cc2cc(OCC)ccc2[nH]c1=O,-5.7%,-2.3,?,-1.4%,5.4
C=C1C(=O)O[C@@H]2C3OC3(C)CC/C=C(\C)CC[C@@H]12 (stereo partly drawn),28.2µM*,.,?,.,.
COC(=O)NC(C(=O)OC)(C(=O)OC)c1ccccc1,2.1%,.,-2.1%,.,.
Cc1ccccc1Cn1c(O)c(N=NC(=S)Nc2ccccc2F)c2ccccc21,?,-3.2,2.51µM*,?,2.9
Cc1[nH]n(C(N)=S)c(=O)c1N=Nc1ccc(S(=O)(=O)N2CCCCCC2)cc1,2.51µM*,1.1,0.891µM*,-2.9%,0.3
O=C(/C=C/c1ccc(Cl)cc1)c1cccnc1,20µM*,?,?,-10.7%,-3.8
S=C1NC2(CCCCC2)N=C1c1ccccc1,3.55µM*,2.5,3.16µM*,-3.4%,-2.5
O=C(Nc1cccc(S(=O)(=O)N2CCOCC2)c1)c1ccc(N2CCCC2=O)cc1,.,0.4,.,-8.3%,-4.9
Cc1ccsc1/C=N/NC(=O)c1ccc([N+](=O)[O-])cc1,4.47µM*,?,1µM*,-17.9%,-13.8
SMILES,VP16 counter,TRPV1 ag,RORg inh,uPA generation,TRPV1 potentiator
CC1=C(C(=O)Nc2ccccc2)C(c2ccc(C)cc2)N=C(Nc2nc3ccccc3o2)N1 (stereo not drawn),11.2µM*,-0.1,?,-11.9%,7.9
O=C(CCN1CCC(c2ccccc2)C1)c1ccc2c(c1)OCCO2 (stereo not drawn),7.08µM*!,3.3,7.08µM*!,-29.5%,-9.3
c1ccc(-c2c[n+]3c(n2-c2ccccc2)CCC3)cc1,-25.4%,4.4,18.9%,?,13.5
O=C(NCCSCc1ccccc1)c1ccc(F)cc1,-5.5%,81.3*,23.9%,-7.5%,-20.6
CCn1cc(S(=O)(=O)CC(=O)Nc2ccc3c(c2)OCCO3)c2ccccc21,-0.2%,0.2,11.4%,2.6%,12.2
CCN(C(=O)CSc1ncn[nH]1)c1c(N)n(Cc2ccccc2)c(=O)[nH]c1=O,.,-0.6,.,0.6%,1.9
Cc1cc(C)cc(NC(=O)Nc2ccc(-n3ccc(C(F)(F)F)n3)cc2)c1,-9.0%,-4.2,29.3%,-7.9%,-9.3
CC(=O)c1ccc(C(=O)N2CCCC(Nc3ccc(C(C)C)cc3)C2)s1 (stereo not drawn),1.9%,?,11.3%,1.5%,-15.6
Cc1ccc(SC(CC(=O)c2ccc(F)cc2)C(=O)O)cc1 (stereo not drawn),-72.2%,-8.2,?,-7.2%,11.9
Cc1[nH]c2ccccc2c1/C=N/NC(=S)NCc1ccccc1,?,4.6,11.2µM*,-0.5%,0.0
COc1ccc(O[C@H]2C=C[C@@H](c3ccccc3)O[C@H]2CO/N=C2/c3cc(OC)ccc3O[C@@H](c3cccc(OC)c3)[C@H]2O)cc1,5.1%[10 µM],.,2.0%[10 µM],.,.
O=c1[nH]nc(SC2CCCCC2)c(=O)[nH]1,.,.,.,-1.0%,.
CCOc1ccccc1NC(=O)Nc1ccc(Cl)cc1,?,5.8,?,-5.7%,-3.2
Cc1nonc1NC(=O)CSc1nc2ccccc2o1,?,-0.3,8.91µM*,-1.7%,14.2
CCCCNc1nc(C#N)nc(Nc2ccccc2)n1,-21.3%,.,.,.,.
CCOc1ccc(NC(=O)c2c3c(nc4ccccc24)CCC3)cc1,-16.5%,3.5,-1.0%,-1.5%,-9.7
COc1ccc2[nH]c(-c3ccc(C)cc3)cc(=O)c2c1,7.94µM*,?,10µM*,2.82µM*,-13.2
COc1cccc(-c2csc(N3CCN(C(=S)Nc4ccccc4)CC3)n2)c1,?,4.6,6.31µM*,-14.3%,9.7
Cc1nc(SCC(=O)c2cccc([N+](=O)[O-])c2)n[nH]1,?,2.2,12.6µM*,-5.6%,-3.7
COc1cc(NC2c3ccccc3C(=O)N2Cc2ccc3c(c2)OCO3)cc(OC)c1 (stereo not drawn),-8.0%,?,?,5.2%,-5.6
O=C(NC(=S)Nc1ccccc1F)c1ccc(Br)o1,?,9.8,4.47µM*,-14.8%,-6.9
O=C(Cc1csc(Nc2nc(=S)[nH]c3ccccc23)n1)NCc1cccc(Cl)c1,?,.,6.31µM*,.,.
COc1ccccc1C1(O)CCN(CCCn2c3ccccc3c3ccccc32)CC1,4.3%,.,8.1%,.,.
Fc1ccc(Sc2nc(-c3ccccc3)nnc2C(F)(F)F)cc1,7.08µM*,4.9,5.62µM*,-8.0%,4.6
COCOc1ccc(Br)cc1C(=O)[C@H]1O[C@H]1c1cccc(OC)c1,1.0%[10 µM],.,2.6%[10 µM],.,.
CC(=O)N1c2ccc(S(=O)(=O)N3CCCCC3)cc2CC1C(=O)Nc1cccc(C)c1 (stereo not drawn),4.1%,1.7,7.2%,-5.7%,-6.6
Cc1c(-c2ccc(Cl)cc2)oc(=O)c2c(N)n(-c3ccccc3)nc12,?,12.2,7.94µM*,-4.8%,21.5
COC(=O)c1ccc(C(=O)OC)c(NC(=O)CSc2cccc[n+]2[O-])c1,3.55µM*,1.4,5.01µM*,-58.3%,7.7
CNC(=O)[C@]1(C)C[C@H]1[C@H](NC(=O)[C@]1(C)C[C@H]1[C@H](NC(=O)[C@]1(C)C[C@H]1[C@H](NC(=O)[C@]1(C)C[C@H]1[C@H](NC(=O)OCc1ccccc1)c1ccccc1)c1ccccc1)c1ccccc1)c1ccccc1,0.1%,.,2.3%,.,.
